Several values for one entry are separate records, joined by “and”; a condition that tells them apart may be missing. Equal entries are not always repeated. The whole screen tested about 310,000 compounds, of which about 11,000 (3.5%) were called active. Not shown: some 4% with an inconclusive outcome. This is one part of a sample in which actives are shown more often than they occur. More than one record can exist for a structure, and the calls need not agree. Values without a mark were called inactive. The call rests on the fitted dose curve; in most records, active means well fitted inhibition curve with a large enough effect; inconclusive means small, poorly fitted or top-dose-only effect, or another doubt; inactive means no such curve, though single readings can be large or run the other way.
Potency means the concentration at half of the fitted maximal effect.

The target in this experiment is 4'-phosphopantetheinyl transferase ffp (Bacillus subtilis) (UniProt Q9F4F7). The experiment is described as follows: qHTS Assay for Inhibitors of Bacillus subtilis Sfp phosphopantetheinyl transferase (PPTase).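 Further: the enzyme is Sfp with the accession as filed and its product quenches rhodamine fluorescence.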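 On largest response in the series, negative = inhibition: 0% = enzyme reaction without inhibitor and -100% = no enzyme wells.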 The following applies: Biochemical Sfp PPTase activity. An excerpt:
Assay Submitter: Michael Burkart, University of California, San Diego
Screening Center PI: Austin, C.P.
Screening Center: NIH Chemical Genomics Center [NCGC]
The covalent attachment of a phosphopantetheinyl (4'-PP) arm to a variety of synthases and other proteins is a key posttranslational protein modification. The 4'-PP is installed on the proteins post-translationally from coenzyme A (CoA) on a conserved serine residue by action of phosphopantetheinyl transferase (PPTase) enzymes. Phosphopantetheinylation is essential for synthase activity, and removal of the PPTase gene precludes natural product synthesis in microorganisms, or in the case of fatty acid biosynthesis, renders the organism unviable. PPTase enzymes belong to a distinct structural superfamily. Within bacteria, these enzymes are grouped into two classes based upon primary structure, the AcpS-Type and Sfp-Type PPTases.
Sfp-type PPTases, corresponding to an activator of surfactin production in Bacillus subtilis, are responsible for modifying type I polyketide and nonribosomal peptide synthases of prokaryotes. Sfp-type PPTases are responsible for the activation of a variety of pathogen-associated virulence factors. Among these compounds are toxins such as mycolactone from Mycobacterium ulcerans, siderophores such as vibriobactin from Vibrio cholerae or mycobactin from Mycobacterium tuberculosis, as well as the mycolic acids which form the waxy cell wall of Mycobacteria. The biosyntheses of these natural products are considered attractive targets for drug design.
In search of small molecule Sfp-PPTase inhibitors, a fluorescence quenching assay was developed for detection of Bacillus subtilis Sfp-PPTase enzymatic activity in a miniaturized high-throughput format. The consensus ybbr acceptor peptide […] was N-terminally labeled with Black Hole Quencher-2 (BHQ-2) and used in combination with rhodamine-labeled coenzyme A as a co-substrate.
Inhibition of Sfp-PPTase was detected by recording the fluorescence intensity change over a 30-minute reaction period at a 525 nm excitation and 598 nm emission. Reagents were supplied by Michael Burkart and Timothy Foley, University of California at San Diego.
This BioAssay deposition is for validation of the developed Sfp-PPtase assay.
Assay Buffer: 50 mM Hepes-Na pH 7.6, 10 mM MgCl2, 0.01% Nonidet P-40, and 0.01% BSA.
3 uL of Sfp-PPTase enzyme (final concentration 15 nM) and 1 uL of substrate mixture (final concentration for rhodamine-CoA and BHQ-2-YbbR 5 uM and 12.5 uM, respectively) dispensed in columns 1, 2, 5 - 48. Columns 1 and 2 used to generate neutral control (uninhibited reaction)
Three uL of reagents, consisting of buffer (in columns 3 and 4 as negative control) and Sfp-PPTase (in columns 1, 2, 5 - 48) were dispensed into 1,536-well Greiner black solid bottom plate. Compounds (23 nL) were transferred via Kalypsys pintool equipped with 1,536-pin array. The plate was incubated for 15 min at room temperature, followed by the addition of 1 uL substrate to start the reaction. The plate was then centrifuged at 1000 rpm for 15 seconds, and the fluorescence intensity recorded on a ViewLux High-throughput CCD imager (Perkin-Elmer) using standard BODIPY optics (525 nm excitation and 598 nm emission). The plate was then incubated for 30 minutes, and a second read on the ViewLux was performed. The fluorescence intensity difference over the 30-minute period was used to calculate the respective reaction rate for each well.
For orientation: qHTS replaces the single test concentration by a dilution series.
In the case of `CC(=O)[O][Sn]([c]1ccccc1)([c]1ccccc1)[c]1ccccc1`, the Potency is 1.41 µM (active).

On to `CCOP(=O)(OCC)C(O)c1ccc(OC)cc1OC` (stereo not drawn), for which the largest response in the series, negative = inhibition is 9.04%.

For `CN[C@@H]1C[C@H]2O[C@@](C)([C@@H]1OC)n1c3ccccc3c3c4c(c5c6ccccc6n2c5c31)C(=O)NC4`, the largest response in the series, negative = inhibition is 0.89% and -25.9%.

For the compound `COc1ccccc1N1CCN(C(CNC(=O)Oc2ccccc2)c2cccnc2)CC1` (stereo not drawn), the largest response in the series, negative = inhibition was 2.8%.

Consider `CN(C)CC1Oc2ccccc2OC1(O)c1ccccc1` (stereo not drawn), for which the Potency is 39.8 µM (active).

On to `CN(C)C(=O)Oc1cc(=O)n2c3c(cccc13)CCC2`, for which the largest response in the series, negative = inhibition is 10.3%.

For the compound `C=CCN1CCC2(C)c3cc(O)ccc3CC1[C@@H]2C` (stereo partly drawn), the largest response in the series, negative = inhibition was 3.98%.

In the case of `C=CCN1CCC23c4c5ccc(O)c4O[C@H]2C(=O)CC[C@@]3(O)C1C5` (stereo partly drawn), the largest response in the series, negative = inhibition is 7.15%.

As to `O=[N+]([O-])c1ccc(C2C3C(c4ccccc4)=NC4(CCCCC4)N32)cc1` (stereo not drawn), the largest response in the series, negative = inhibition was -4.07%.

Consider `CC(C)(Cc1c[nH]c2ccc(Cl)cc12)NCCOc1ccccc1OCC1CC1`, for which the Potency was 35.5 µM (active) and the largest response in the series, negative = inhibition is -25.3%.

`CCCCC/C=C\C/C=C\C/C=C\CCCCCCC(=O)NCCO`: the largest response in the series, negative = inhibition is -6.26% and -18.5% and 24.4%.

For the compound `O=c1c2ccccc2nc(-c2ccco2)n1-c1ccc(Br)cn1`, the largest response in the series, negative = inhibition is -3.04%.

Take `c1csc(CN2CCCC3(CCNCC3)C2)n1`: the largest response in the series, negative = inhibition was 3.74%.

As to `C[C@@]12CC[C@H]3[C@@H](CC[C@]4(O)C[C@H](O)CC[C@@]34C=O)[C@]1(O)CC[C@@H]2C1=CC(=O)OC1`, the largest response in the series, negative = inhibition was 17.6%.

Take `CCCCC/C=C\C/C=C\C/C=C\C/C=C\CCCCCC(=O)NCCO`: the Potency was 25.1 µM (active); the largest response in the series, negative = inhibition was -11.4% and -19.7% and 32%.

Regarding `N#CC(C#N)=Cc1cc(O)c(O)c([N+](=O)[O-])c1`, the largest response in the series, negative = inhibition was -27.4% and 8.16%.

As for `O=c1oc2ccccc2c(O)c1C(c1ccccc1O)c1c(O)c2ccccc2oc1=O`, the largest response in the series, negative = inhibition was 9.81%.

Consider `BrC1C(Br)C(Br)C(Br)C(Br)C1Br` (stereo not drawn), for which the Potency was 79.4 µM (active).

On to `COc1ccc2[nH]cc(CCNCc3ccc(Br)cc3)c2c1`, for which the largest response in the series, negative = inhibition was -23.1%.

For `CC12CN3CC(C)(CN(C1)C3c1cccs1)C2` (stereo not drawn), the largest response in the series, negative = inhibition was 10.2%.

For the compound `Cc1ccc(S(=O)(=O)N(C)c2ccc(C(=O)NCC3(N(C)C)CCCCC3)cc2)cc1`, the largest response in the series, negative = inhibition is 13.3%.

Consider `COC1CC(OC2CC[C@@]3(C=O)C4CC[C@]5(C)C(C6=CC(=O)OC6)CC[C@@]5(O)C4CC[C@]3(O)C2)OC(C)C1O` (stereo partly drawn), for which the largest response in the series, negative = inhibition is 2.96%.

For `COc1ccc(NC(=O)N2CCC3(CC2)OCCO3)c(OC)c1`, the largest response in the series, negative = inhibition was -7.26%.

In the case of `O=C(Nc1cccc(F)c1)N1CC[C@@]2(CCCN(C(=O)Oc3ccccc3)C2)C1`, the largest response in the series, negative = inhibition is -5.07%.

In the case of `C1CC[C@H]([C@@]23C[C@H](C[C@H]4CCCN[C@H]42)[C@@H]2CCCCN2C3)NC1`, the largest response in the series, negative = inhibition was 15.7%.

On to `Cc1ccc(-n2c(C)cc(/C=C3\C(=O)NC(=O)N(C)C3=O)c2C)cc1C`, for which the largest response in the series, negative = inhibition is -19.1%.

With `CCCCC/C=C\C/C=C\C/C=C\C=C\[C@H](CCCC(=O)O)OO`, the largest response in the series, negative = inhibition was 1.29% and 7.78%.

Take `CN1CCN(C(=O)O[C@@H]2c3nccnc3C(=O)N2c2ccc(Cl)cn2)CC1`: the largest response in the series, negative = inhibition is -8.07%.

Consider `CN1CCC(N(C)Cc2cccnc2)CC1`, for which the Potency is 89.1 µM (active).

In the case of `COc1ccc(C2Oc3c(I)c(OC)cc(OC)c3CC2O)cc1OC` (stereo not drawn), the largest response in the series, negative = inhibition was -16.3%.

Regarding `COc1ccccc1NC(=O)N1C[C@@H]2C[C@@H](C1)c1cccc(=O)n1C2`, the largest response in the series, negative = inhibition is 13.6%.

Regarding `COc1cc2c(cc1OC)[C@@H]1C(=O)c3ccc(O)c(CC=C(C)C)c3OC1CO2` (stereo partly drawn), the largest response in the series, negative = inhibition is 0.512%.

Take `c1ccc(CCCCN2CCC(c3ccccc3)CC2)cc1`: the largest response in the series, negative = inhibition is -6.46% and 2.8%.

`CCN(CC)c1nc(C)cc(OP(=S)(OC)OC)n1`: the largest response in the series, negative = inhibition was 6.37%.

`C=CCSSCC=C`: the largest response in the series, negative = inhibition was -26.6%.

For the compound `CN(c1ccccc1)c1ccc([N+](=O)[O-])c2nonc12`, the largest response in the series, negative = inhibition is -10.3%.

With `CCOC(=O)C(O)(c1ccc(NC(=O)c2ccco2)c(OC)c1)C(F)(F)F` (stereo not drawn), the largest response in the series, negative = inhibition was 3.62%.

Consider `COc1ccc(C2N3CC(C)(C)CN23)cc1` (stereo not drawn), for which the largest response in the series, negative = inhibition is 0.855%.

As to `Nc1ccc(-c2ccc(N)c(N)c2)cc1N`, the largest response in the series, negative = inhibition is -2.55%.

With `CCc1nnc(NS(=O)(=O)c2ccc(N=Cc3c(O)n(-c4ccccc4)c(=O)[nH]c3=O)cc2)s1`, the largest response in the series, negative = inhibition was -8.17%.

Turning to `CNC(=O)Nc1ccc(C(O)(C(=O)OC)C(F)(F)F)cc1` (stereo not drawn), the largest response in the series, negative = inhibition was 6.69%.
